# Inconclusive results are not listed. Activity calls are given as the source filed them. Calls come from the whole dose curve; as a rule, active = well fitted curve in the direction sought with a large enough effect in the repeat runs; inconclusive = weak or mixed curves; inactive = no such curve, though single readings can be large; an effect the other way counts as inactive or inconclusive.
# Test: qHTS assay to identify small molecule agonists of the RXR signaling pathway - cell viability counter screen (AID 1159529); note: nearly all actives have a fitted effect of over 50% in size
# Settings: RXR-alpha-bla HEK293T viability, CellTiter-Glo, 16 h; series mostly up to 76.8 µM; activity change, negative = cytotoxicity: at the top concentration
# Summary of the method: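 Luminescence from CellTiter-Glo (30 min, RT) measured viability in the same wells as the beta-lactamase reporter readout. Cells: GeneBLAzer RXR-alpha HEK 293T, 2% charcoal-stripped FBS. Compound exposure 16 hr, 37 C.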
# % is set by controls: 0 for no effect and ±100 for the full control effect.
row,Structure (SMILES),"activity change, negative = cytotoxicity"
1,BrC/C=C/CBr,-1.93% [at 15.8 µM] (inactive)
2,CC(=O)Nc1ncc([N+](=O)[O-])s1,0.0731% [at 35.3 µM] (inactive)
3,CC(=O)OC(C)(C)Cc1ccccc1,-7.1% (inactive)
4,CCCCCCCCOC(C)=O,11.2% (inactive)
5,CC(C)(c1ccc(Oc2ccc3c(c2)C(=O)OC3=O)cc1)c1ccc(Oc2ccc3c(c2)C(=O)OC3=O)cc1,7.01% (inactive)
6,C=CC(C)(O)CC/C=C(\C)CC (centres undefined),4.86% (inactive)
7,FC(F)(F)/C(=N\OCC1OCCO1)c1ccc(Cl)cc1,1.54% (inactive)
8,CC(Cl)COP(=O)(OCC(C)Cl)OCC(C)Cl (centres undefined),-7.13% (inactive)
9,C=C(C)C(=O)OCCCCCCOC(=O)C(=C)C,-14.2% (inactive)
10,O=C(O)CCNC(=O)c1ccccc1,0.133% [at 35.3 µM] (inactive)
11,CCCOCCOCCOCCO,3.98% (inactive)
12,COCC(=O)Nc1c(I)c(C(=O)NCC(O)CO)c(I)c(C(=O)N(C)CC(O)CO)c1I (centres undefined),11.4% [at 35.3 µM] (inactive)
13,O=C(O)/C=C/c1ccccc1,3.95% (inactive)
14,Cc1oc(=O)oc1CN1CCN(c2cc3c(cc2F)c(=O)c(C(=O)O)c2n3C(C)S2)CC1 (centres undefined),2.95% [at 35.3 µM] (inactive)
15,Cc1ccc(C(=O)C(=O)O)cc1C,-3.38% [at 35.3 µM] (inactive)
16,CCCCCCCCCCCCCCCCI,14.9% [at 15.8 µM] (inactive)

row,Structure (SMILES),"activity change, negative = cytotoxicity"
1,C=CCOc1c(Br)cc(Br)cc1Br,-2.13% (inactive)
2,SCCSCCS,0.762% (inactive)
3,CC1CCC(C(C)(C)S)C(=O)C1 (centres undefined),6.57% (inactive)
4,CCOC(=O)C(C)(C)C,2.74% (inactive)
5,CCCCC[Si](OCC)(OCC)OCC,-9.05% (inactive)
6,CCC(=O)c1ccc(O)cc1,2.32% [at 35.3 µM] (inactive)
7,CCOC(=O)CCc1ccccc1,-1.08% (inactive)
8,CCC(C)N (centres undefined),-0.977% (inactive)
9,CCCCC(=O)N(C)C,12.2% (inactive)
10,CCCC(C)CC (centres undefined),-0.867% (inactive)
11,CCOC(=O)C(=O)c1csc(NC=O)n1,0.581% [at 35.3 µM] (inactive)
12,CN(C)CCOCCN(C)CCO,6.7% (inactive)
13,COc1ccc(/C=N/NC(=O)c2ccncc2)cc1OC,6.75% [at 35.3 µM] (inactive)
14,C=CCOC(=O)c1ccc(C(=O)OCC=C)c(C(=O)OCC=C)c1,-14.5% (inactive)
15,CC(=O)/C=C/c1ccco1,12.1% (inactive)
16,CCCCOC(=O)C(C)OC(=O)CCC (centres undefined),-4.2% (inactive)

# Test: qHTS assay to identify small molecule antagonists of the retinoid acid receptor (RAR) signaling pathway - cell viability counter screen (AID 1159551); note: nearly all actives have a fitted effect of over 35% in size
# Settings: C3RL4 cells viability, ATP luminescence (CellTiter-Glo), 6 h; series mostly up to 92.4 µM; activity change, negative = cytotoxicity: at the top concentration
# Summary of the method: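 C3RL4 RARE-luciferase cells, 1,000/well, incubated overnight, then dosed with compound plus 1 uM retinol (final). After 6 hr at 37 C, viability read by CellTiter-Glo ATP luminescence following 30 min at room temperature.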
row,Structure (SMILES),"activity change, negative = cytotoxicity"
1,BrC/C=C/CBr,3.13% [at 19 µM] (inactive)
2,CC(=O)Nc1ncc([N+](=O)[O-])s1,-0.115% [at 42.5 µM] (inactive)
3,O=C(COCCOCCOCC(=O)Nc1c(I)cc(I)c(C(=O)O)c1I)Nc1c(I)cc(I)c(C(=O)O)c1I,1.78% [at 42.5 µM] (inactive)
4,CC(=O)OC(C)(C)Cc1ccccc1,5.65% (inactive)
5,CCCCCCCCOC(C)=O,-3.53% (inactive)
6,C=CC(C)(O)CC/C=C(\C)CC (centres undefined),-0.254% (inactive)
7,FC(F)(F)/C(=N\OCC1OCCO1)c1ccc(Cl)cc1,-1.41% (inactive)
8,CC(Cl)COP(=O)(OCC(C)Cl)OCC(C)Cl (centres undefined),0.108% (inactive)
9,O=C(O)CCNC(=O)c1ccccc1,3.66% [at 42.5 µM] (inactive)
10,CCCOCCOCCOCCO,2.39% (inactive)
11,COCC(=O)Nc1c(I)c(C(=O)NCC(O)CO)c(I)c(C(=O)N(C)CC(O)CO)c1I (centres undefined),1.29% [at 42.5 µM] (inactive)
12,O=C(O)/C=C/c1ccccc1,0.782% (inactive)
13,Cc1ccc(C(=O)C(=O)O)cc1C,0.384% [at 42.5 µM] (inactive)
14,CCCCCCCCCCCCCCCCI,-0.67% [at 19 µM] (inactive)
15,N#CCCOCCOCCC#N,0.651% (inactive)
16,C=CCOc1c(Br)cc(Br)cc1Br,-0.0046% (inactive)
17,SCCSCCS,-1.24% (inactive)
18,CC1CCC(C(C)(C)S)C(=O)C1 (centres undefined),1.42% (inactive)
19,CCOC(=O)C(C)(C)C,5.56% (inactive)
20,CCCCC[Si](OCC)(OCC)OCC,0.118% (inactive)
21,CCC(=O)c1ccc(O)cc1,0.508% [at 42.5 µM] (inactive)
22,CCOC(=O)CCc1ccccc1,-2.34% (inactive)
23,CCC(C)N (centres undefined),-0.379% (inactive)
24,CCCCC(=O)N(C)C,-0.731% (inactive)
25,CN(C)CCOCCN(C)CCO,4.76% (inactive)
26,C=CCOC(=O)c1ccc(C(=O)OCC=C)c(C(=O)OCC=C)c1,-0.246% (inactive)
27,CC(=O)/C=C/c1ccco1,-0.858% (inactive)
28,CC(=O)N(CC(O)CO)c1c(I)c(C(=O)NCC(O)CO)c(I)c(C(=O)NCC(O)CO)c1I (centres undefined),0.438% [at 42.5 µM] (inactive)
29,C[Si]1(C)N[Si](C)(C)N[Si](C)(C)N1,-0.316% (inactive)
30,O=C1OC(=O)c2ccccc21,4.52% (inactive)

# Test: qHTS assay to identify small molecule antagonists of the retinoic acid receptor (RAR) signaling pathway (AID 1159552; note: nearly all actives have a fitted effect of over 50% in size)
# Settings: C3RL4 RARE luciferase reporter, retinol-stimulated, 6 h; series mostly up to 92.4 µM; activity, negative = inhibition: at the top concentration
# Summary of the method: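 Luminescence from a RARE luciferase reporter in C3RL4 cells served as read-out. Cells received compounds together with 1 uM final retinol and incubated 6 hr at 37 C before detection reagent was added for 30 min at room temperature.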
row,Structure (SMILES),"activity, negative = inhibition"
1,BrC/C=C/CBr,22.9% [at 19 µM] (inactive)
2,CC(=O)Nc1ncc([N+](=O)[O-])s1,-15.8% [at 42.5 µM] (inactive)
3,O=C(COCCOCCOCC(=O)Nc1c(I)cc(I)c(C(=O)O)c1I)Nc1c(I)cc(I)c(C(=O)O)c1I,-1.16% [at 42.5 µM] (inactive)
4,CC(=O)OC(C)(C)Cc1ccccc1,21.7% (inactive)
5,CC(C)(c1ccc(Oc2ccc3c(c2)C(=O)OC3=O)cc1)c1ccc(Oc2ccc3c(c2)C(=O)OC3=O)cc1,0.804% (inactive)
6,C=CC(C)(O)CC/C=C(\C)CC (centres undefined),7.99% (inactive)
7,CC(Cl)COP(=O)(OCC(C)Cl)OCC(C)Cl (centres undefined),-3.8% (inactive)
8,C=C(C)C(=O)OCCCCCCOC(=O)C(=C)C,-1.62% (inactive)
9,COCC(=O)Nc1c(I)c(C(=O)NCC(O)CO)c(I)c(C(=O)N(C)CC(O)CO)c1I (centres undefined),8.92% [at 42.5 µM] (inactive)
10,O=C(O)/C=C/c1ccccc1,8.17% (inactive)
11,CCCCCCCCCCCCCCCCI,-6.93% [at 19 µM] (inactive)
12,N#CCCOCCOCCC#N,-1.15% (inactive)
13,C=CCOc1c(Br)cc(Br)cc1Br,-12.6% (inactive)
14,SCCSCCS,9.53% (inactive)
15,CC1CCC(C(C)(C)S)C(=O)C1 (centres undefined),-2.19% (inactive)
16,CCOC(=O)C(C)(C)C,-8.08% (inactive)

row,Structure (SMILES),"activity, negative = inhibition"
1,CC(C)COC(=O)CC(C(=O)OCC(C)C)S(=O)(=O)O (centres undefined),6.58% (inactive)
2,CCCCC[Si](OCC)(OCC)OCC,-8.94% (inactive)
3,CCC(=O)c1ccc(O)cc1,-3.39% [at 42.5 µM] (inactive)
4,CCOC(=O)CCc1ccccc1,-2.95% (inactive)
5,CCC(C)N (centres undefined),17.4% (inactive)
6,CCCCC(=O)N(C)C,9.51% (inactive)
7,CCCC(C)CC (centres undefined),8.87% (inactive)
8,CCOC(=O)C(=O)c1csc(NC=O)n1,-0.829% [at 42.5 µM] (inactive)
9,CN(C)CCOCCN(C)CCO,8.8% (inactive)
10,COc1ccc(/C=N/NC(=O)c2ccncc2)cc1OC,5.68% [at 42.5 µM] (inactive)
11,C=CCOC(=O)c1ccc(C(=O)OCC=C)c(C(=O)OCC=C)c1,43.6% (inactive)
12,CC(=O)/C=C/c1ccco1,-2.72% (inactive)
13,CC(=O)N(CC(O)CO)c1c(I)c(C(=O)NCC(O)CO)c(I)c(C(=O)NCC(O)CO)c1I (centres undefined),32.5% [at 42.5 µM] (inactive)
14,C[Si]1(C)N[Si](C)(C)N[Si](C)(C)N1,5.45% (inactive)
15,CCCCOC(=O)C(C)OC(=O)CCC (centres undefined),5.7% (inactive)
16,O=C1OC(=O)c2ccccc21,-19.7% (inactive)
